Data reported in PubChem BioAssay (NCI).
This is part of a sample that, as a whole, favours compounds with a hit. Of some 83,000 tested, about 20% had one in any assay.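 Testing used 96-well plates and a 48-hour single-concentration exposure. Example: -40 means 40% of the starting cells died.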 A number with no mark means an inactive call. Active and inactive are the calls of the source. How the source made its calls: active means growth percent below 10; inactive means the rest.

How the values were obtained:
Experiment in all cases: NCI-60 one-dose screen, 48 h (100 = growth as untreated, 0 = no growth, -100 = all killed)
Conditions in all cases: 10 µM unless noted
RPMI-8226 leukemia = system: RPMI-8226 leukemia
OVCAR-8 ovarian = system: OVCAR-8 ovarian
OVCAR-5 ovarian = system: OVCAR-5 ovarian
OVCAR-4 ovarian = system: OVCAR-4 ovarian
SK-OV-3 ovarian = system: SK-OV-3 ovarian
IGROV1 ovarian = system: IGROV1 ovarian
OVCAR-3 ovarian = system: OVCAR-3 ovarian
HS 578T breast = system: HS 578T breast
NCI/ADR-RES ovarian = system: NCI/ADR-RES ovarian
T-47D breast = system: T-47D breast
BT-549 breast = system: BT-549 breast
MDA-MB-435 melanoma = system: MDA-MB-435 melanoma
SW-620 colon = system: SW-620 colon
MCF7 breast = system: MCF7 breast
HCT-116 colon = system: HCT-116 colon
HCC-2998 colon = system: HCC-2998 colon
KM12 colon = system: KM12 colon

| SMILES | growth (RPMI-8226 leukemia) | growth (OVCAR-8 ovarian) | growth (OVCAR-5 ovarian) | growth (OVCAR-4 ovarian) | growth (SK-OV-3 ovarian) [%] | growth (IGROV1 ovarian) | growth (OVCAR-3 ovarian) | growth (HS 578T breast) | growth (NCI/ADR-RES ovarian) | growth (T-47D breast) | growth (BT-549 breast) | growth (MDA-MB-435 melanoma) | growth (SW-620 colon) | growth (MCF7 breast) | growth (HCT-116 colon) | growth (HCC-2998 colon) [%] | growth (KM12 colon) |
| --- | --- | --- | --- | --- | --- | --- | --- | --- | --- | --- | --- | --- | --- | --- | --- | --- | --- |
| CC(=O)c1ccc(NC(=O)CSc2nnc(-c3cc(-c4ccc(Cl)cc4)nc4ccccc34)o2)cc1 | 25.5% | 82% | 96.7% | 71.1% | 90.1 | 92.7% | 107% | 110% | 83.2% | 79.1% | 79.7% | 85.5% | 75.6% | 55.8% | 20.8% | 101 | 89.3% |
| S=C(Nc1ccc(Cl)cc1)c1ccccn1 | 96.8% | 92.7% | 102% | 96.9% | 94.3 | 93.3% | 109% | 95.9% | 96.6% | 79.2% | 94.5% | 106% | 100% | 81.4% | 89.7% | 110 | 100% |
| O=C1C(Cl)=C(Nc2ccc3c(c2NC2=C(Cl)C(=O)c4ccccc4C2=O)C(=O)c2ccccc2C3=O)C(=O)c2ccccc21 | 28.1% | 22.3% | 3.29% (active) | -12% (active) | 90.3 | 6.05% (active) | -2.06% (active) | 42.2% | 7.89% (active) | 10.5% | 42.3% | -64.7% (active) | 24.7% | -7.63% (active) | 2.25% (active) | 67 | 39% |
| O=c1[nH]c2ccccc2cc1-c1nc2ccc(Cl)cc2[nH]1 | -38.5% (active) | 57.7% | 100% | 51% | 14 | 26.5% | 35.5% | 46.1% | 74.4% | 35.1% | 43% | 32.5% | 42.5% | 23.8% | 22.2% | 79.7 | 5.1% (active) |
| C=C1C(=O)O[C@H]2[C@H]1CC/C(C=Nc1c(N)cc(C(F)(F)F)cc1Br)=C\CC[C@@]1(C)O[C@@H]21 | -23.4% (active) | -8.6% (active) | 42.8% | 55.3% | 83.1 | -9.71% (active) | -91.9% (active) | 6.58% (active) | 9.14% (active) | -16.3% (active) | -22.6% (active) | 4.47% (active) | -63.1% (active) | -2.09% (active) | -80.6% (active) | 34.2 | 30% |
| CC(C)C[C@H](C(=O)O)N(C)C(=O)[C@@H]1CCCN1C(=O)[C@H](C)OC(=O)[C@H](CCC(N)=O)NC(=O)[C@@H]1CCC(=O)N1 | 108% | 103% | 100% | 86.8% | 92.8 | 114% | 103% | 107% | 111% | 86.8% | 94.2% | 106% | 106% | 85.2% | 99.2% | 108 | 100% |
| FC(F)(F)c1ccc2c(Nc3cccc(C4CC(c5ccccc5)=NN4c4ccc(Cl)cc4)c3)ccnc2c1 (configuration not stated) | -19.5% (active) | 29.8% | 95.5% | 66.6% | 80.9 | 20.1% | 19.5% | 84.8% | 35.3% | 61.9% | 55.7% | 38% | -17.3% (active) | 11.5% | -3.98% (active) | 66.5 | 15.5% |
| Cc1c(Cl)cccc1NC(=O)c1sc2nc3c(cc2c1N)CCCCCC3 | 18.4% | 17.5% | 46.7% | 46.8% | 34.8 | 42.9% | -18.1% (active) | 24.6% | 17.1% | 40.2% | 11.2% | -19.5% (active) | 21.4% | 15.1% | 5.07% (active) | 52.2 | 19.1% |
| COc1ccc(/C=C(/C(=O)N2CCN(Cc3ccccc3)CC2)c2cc(OC)c(OC)c(OC)c2)cc1O | 66.9% | 80.1% | 99.9% | 90.3% | 65.5 | 68.4% | 30.8% | 65.1% | 71.7% | 77.2% | 77.2% | 1.04% (active) | 45.6% | 20.9% | 32% | 95.8 | 55.9% |
| OCCNc1nc(NCCO)nc(Nc2ccc(C3=NN(c4ccc(Cl)cc4)C(c4ccc(Cl)cc4)C3)cc2)n1 (configuration not stated) | 27.7% | 65.3% | 110% | 65.6% | 84.1 | 78.9% | 40.7% | 62% | 73.8% | 55.8% | 77.1% | 58.1% | 71.1% | 20.4% | 48.6% | 56.8 | 49.8% |
| O=C(Nc1nc(-c2ccccc2)cs1)c1cc(-c2ccc(Br)cc2)nc2ccccc12 | 39.9% | 57.1% | 81.7% | 57.6% | 51.6 | 59.4% | 63.4% | 62.1% | 58.5% | 21.7% | 60.3% | 77.2% | 51.6% | 37.6% | 27.5% | 87.7 | 67% |
| CSc1nc(-c2ccco2)c2c(N)[nH]nc2n1 | 109% | 108% | 109% | 109% | 98.6 | 109% | 116% | 108% | 103% | 75.7% | 102% | 115% | 111% | 94.2% | 84.1% | 111 | 44.1% |
| O=C1CS/C(=N/c2nnc(-c3ccc(O)cc3)s2)N1 | 101% | 109% | 103% | 110% | 82 | 107% | 107% | 95.4% | 99.3% | 75.3% | 100% | 103% | 107% | 89.3% | 99.8% | 102 | 100% |
| COC(=O)c1ccc2c(c1)n(Cc1ccc3ccccc3c1)c[n+]2Cc1ccc2ccccc2c1 | -5.06% (active) | 52.9% | 55.6% | 35.5% | 75.5 | 4.97% (active) | 15.6% | 67.6% | 101% | 0.0638% (active) | 56.7% | 4.2% (active) | 37.6% | 29.2% | 32% | 33.9 | -8.69% (active) |
| CSc1nc(-c2ccc(F)cc2)c(C#N)c(N2CCOCC2)n1 | 89.2% | 92.9% | 89.2% | 90.6% | 97.3 | 92% | 98.1% | 91.4% | 97.5% | 79.7% | 95.3% | 105% | 97.5% | 90.4% | 96.6% | 101 | 101% |
| O=C1C(Cl)=C(NCCCN(CCCNC2=C(Cl)C(=O)c3ccccc3C2=O)C2=C(Cl)C(=O)c3ccccc3C2=O)C(=O)c2ccccc21 | 45.4% | 39.2% | 121% | 33.9% | 93.8 | 54.8% | -0.584% (active) | 67.6% | 76.1% | 51.8% | 85.6% | -86.5% (active) | 47.6% | -19.9% (active) | 4.83% (active) | 92.4 | 80.1% |
